Measured values: PMC11006913
Residue numbers refer to the chain shown, from its start.

Tests used:
Assay in all cases: PBM; 200 nM protein, PBS
Conditions in all cases: dsDNA, one strand shown
[1] = target: CRX (Homo sapiens, UniProt O43186 26-111)
[2] = target: HOXA4 (Homo sapiens, UniProt Q00056 201-287, W262R)
[3] = target: PRRX1 (Homo sapiens, UniProt P54821 80-166, F113S)
[4] = target: HOXA4 (Homo sapiens, UniProt Q00056 201-287, R217L)
[5] = target: CRX (Homo sapiens, UniProt O43186 26-111, E42D)
[6] = target: HOXA4 (Homo sapiens, UniProt Q00056 201-287)
[7] = target: HOXA4 (Homo sapiens, UniProt Q00056 201-287, W262F)
[8] = target: PRRX1 (Homo sapiens, UniProt P54821 80-166)
[9] = target: HOXC9 (Homo sapiens, UniProt P31274 178-260, K195R)
[10] = target: ALX4 (Homo sapiens, UniProt Q9H161 200-286)
[11] = target: ALX4 (Homo sapiens, UniProt Q9H161 200-286, Q225E)
[12] = target: HOXC9 (Homo sapiens, UniProt P31274 178-260)
[13] = target: HOXC9 (Homo sapiens, UniProt P31274 178-260, R193K)
[14] = target: HOXC9 (Homo sapiens, UniProt P31274 178-260, R222W)
[15] = target: CRX (Homo sapiens, UniProt O43186 26-111, R41L)
[16] = target: T1, VENTX (Homo sapiens, UniProt O95231 78-163, R121Q)
T1 sequence: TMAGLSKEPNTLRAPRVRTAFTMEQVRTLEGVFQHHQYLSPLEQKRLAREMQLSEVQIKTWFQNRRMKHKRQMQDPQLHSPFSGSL

[17] = target: T2, VENTX (Homo sapiens, UniProt O95231 78-163, Y115F)
T2 sequence: T1 sequence with Y38F, Q44R

[18] = target: PITX2 (Homo sapiens, UniProt Q99697 72-157)
[19] = target: T3, SIX6 (Homo sapiens, UniProt O95475 114-200, L167I)
T3 sequence: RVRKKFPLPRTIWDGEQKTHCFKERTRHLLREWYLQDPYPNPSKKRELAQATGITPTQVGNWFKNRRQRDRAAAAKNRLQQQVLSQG

[20] = target: T4, SIX6 (Homo sapiens, UniProt O95475 114-200, L143V)
T4 sequence: T3 sequence with L30V, I54L

[21] = target: T5, SIX6 (Homo sapiens, UniProt O95475 114-200, H141N)
T5 sequence: T3 sequence with H28N, I54L

[22] = target: T6, SIX6 (Homo sapiens, UniProt O95475 114-200, T165P)
T6 sequence: T3 sequence with T52P, I54L

[23] = target: T7, SIX6 (Homo sapiens, UniProt O95475 114-200, L167M)
T7 sequence: T3 sequence with I54M

[24] = target: T8, SIX6 (Homo sapiens, UniProt O95475 114-200, L143M)
T8 sequence: T3 sequence with L30M, I54L

[25] = target: T9, SIX6 (Homo sapiens, UniProt O95475 114-200, T165G)
T9 sequence: T3 sequence with T52G, I54L

[26] = target: T10, SIX6 (Homo sapiens, UniProt O95475 114-200, T139Q)
T10 sequence: T3 sequence with T26Q, I54L

[27] = target: T11, SIX6 (Homo sapiens, UniProt O95475 114-200, T165A)
T11 sequence: T3 sequence with T52A, I54L

[28] = target: T12, SIX6 (Homo sapiens, UniProt O95475 114-200, L167V)
T12 sequence: T3 sequence with I54V

[29] = target: T13, SIX6 (Homo sapiens, UniProt O95475 114-200)
T13 sequence: T3 sequence with I54L

[30] = target: T14, SIX6 (Homo sapiens, UniProt O95475 114-200, T165I)
T14 sequence: T3 sequence with T52I, I54L

[31] = target: HOXB9 (Homo sapiens, UniProt P17482 171-250, T197M)
[32] = target: T15, SIX6 (Homo sapiens, UniProt O95475 114-200, L143I)
T15 sequence: T3 sequence with L30I, I54L

[33] = target: HOXA2 (Homo sapiens, UniProt O43364 129-215, R185T)
[34] = target: HOXB9 (Homo sapiens, UniProt P17482 171-250)
[35] = target: HOXA2 (Homo sapiens, UniProt O43364 129-215, R185K)
[36] = target: HOXB9 (Homo sapiens, UniProt P17482 171-250, R186Q)
[37] = target: HOXA2 (Homo sapiens, UniProt O43364 129-215, Y150S)
[38] = target: HOXA2 (Homo sapiens, UniProt O43364 129-215)
HOXA2 (Homo sapiens, UniProt O43364 129-215), sequence (O43364 129-215): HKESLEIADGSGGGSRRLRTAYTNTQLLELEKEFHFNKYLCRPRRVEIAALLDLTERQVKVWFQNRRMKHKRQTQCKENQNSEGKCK

CRX (Homo sapiens, UniProt O43186 26-111, E42D), sequence (O43186 26-111 E42D): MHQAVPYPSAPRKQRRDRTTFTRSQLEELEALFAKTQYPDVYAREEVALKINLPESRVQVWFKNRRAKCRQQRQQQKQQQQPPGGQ
CRX (Homo sapiens, UniProt O43186 26-111), sequence (O43186 26-111): as the sequence (O43186 26-111 E42D) above, with D17E counted along it
CRX (Homo sapiens, UniProt O43186 26-111, R41L), sequence (O43186 26-111 R41L): as the sequence (O43186 26-111 E42D) above, with R16L, D17E counted along it
ALX4 (Homo sapiens, UniProt Q9H161 200-286), sequence (Q9H161 200-286): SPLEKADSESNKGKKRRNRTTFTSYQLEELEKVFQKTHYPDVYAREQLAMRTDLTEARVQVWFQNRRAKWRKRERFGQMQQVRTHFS
ALX4 (Homo sapiens, UniProt Q9H161 200-286, Q225E), sequence (Q9H161 200-286 Q225E): as the sequence (Q9H161 200-286) above, with Q26E counted along it
HOXB9 (Homo sapiens, UniProt P17482 171-250, T197M), sequence (P17482 171-250 T197M): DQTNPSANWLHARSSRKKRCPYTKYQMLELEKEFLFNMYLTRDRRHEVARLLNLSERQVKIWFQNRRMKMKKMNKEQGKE
HOXA2 (Homo sapiens, UniProt O43364 129-215, R185K), sequence (O43364 129-215 R185K): as the sequence (O43364 129-215) above, with R57K counted along it
HOXA2 (Homo sapiens, UniProt O43364 129-215, R185T), sequence (O43364 129-215 R185T): as the sequence (O43364 129-215) above, with R57T counted along it
HOXA2 (Homo sapiens, UniProt O43364 129-215, Y150S), sequence (O43364 129-215 Y150S): as the sequence (O43364 129-215) above, with Y22S counted along it
HOXA4 (Homo sapiens, UniProt Q00056 201-287, W262F), sequence (Q00056 201-287 W262F): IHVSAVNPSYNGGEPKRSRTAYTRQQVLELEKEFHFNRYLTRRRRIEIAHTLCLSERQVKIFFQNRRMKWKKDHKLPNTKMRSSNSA
HOXC9 (Homo sapiens, UniProt P31274 178-260, R193K), sequence (P31274 178-260 R193K): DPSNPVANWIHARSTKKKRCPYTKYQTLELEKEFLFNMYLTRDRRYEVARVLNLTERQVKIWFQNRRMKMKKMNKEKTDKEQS
HOXC9 (Homo sapiens, UniProt P31274 178-260, R222W), sequence (P31274 178-260 R222W): as the sequence (P31274 178-260 R193K) above, with K16R, R45W counted along it
PRRX1 (Homo sapiens, UniProt P54821 80-166, F113S), sequence (P54821 80-166 F113S): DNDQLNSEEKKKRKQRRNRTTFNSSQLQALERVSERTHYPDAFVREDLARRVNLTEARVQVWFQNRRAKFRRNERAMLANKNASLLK
PRRX1 (Homo sapiens, UniProt P54821 80-166), sequence (P54821 80-166): as the sequence (P54821 80-166 F113S) above, with S34F counted along it
HOXC9 (Homo sapiens, UniProt P31274 178-260), sequence (P31274 178-260): as the sequence (P31274 178-260 R193K) above, with K16R counted along it
HOXC9 (Homo sapiens, UniProt P31274 178-260, K195R), sequence (P31274 178-260 K195R): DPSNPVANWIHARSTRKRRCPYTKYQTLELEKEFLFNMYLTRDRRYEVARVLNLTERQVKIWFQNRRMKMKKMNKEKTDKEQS
HOXA4 (Homo sapiens, UniProt Q00056 201-287), sequence (Q00056 201-287): as the sequence (Q00056 201-287 W262F) above, with F62W counted along it
HOXB9 (Homo sapiens, UniProt P17482 171-250, R186Q), sequence (P17482 171-250 R186Q): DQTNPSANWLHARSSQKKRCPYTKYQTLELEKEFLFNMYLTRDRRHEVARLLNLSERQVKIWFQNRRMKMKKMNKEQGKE
HOXA4 (Homo sapiens, UniProt Q00056 201-287, R217L), sequence (Q00056 201-287 R217L): as the sequence (Q00056 201-287 W262F) above, with R17L, F62W counted along it
HOXA4 (Homo sapiens, UniProt Q00056 201-287, W262R), sequence (Q00056 201-287 W262R): as the sequence (Q00056 201-287 W262F) above, with F62R counted along it
HOXB9 (Homo sapiens, UniProt P17482 171-250), sequence (P17482 171-250): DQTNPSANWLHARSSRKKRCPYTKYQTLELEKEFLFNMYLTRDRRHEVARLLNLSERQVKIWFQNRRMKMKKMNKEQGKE

For GGGGCTCA, the binding signal [1] was 9.96 upbm affinity estimate (log intensity, higher = more binding, comparable within an allelic series), the binding signal [2] was 9.76 upbm affinity estimate (log intensity, higher = more binding, comparable within an allelic series) and the binding signal [3] was 9.31 upbm affinity estimate (log intensity, higher = more binding, comparable within an allelic series). For the same sequence, the binding signal [4] was 9.78 upbm affinity estimate (log intensity, higher = more binding, comparable within an allelic series), the binding signal [5] was 9.8 upbm affinity estimate (log intensity, higher = more binding, comparable within an allelic series) and the binding signal [6] was 9.76 upbm affinity estimate (log intensity, higher = more binding, comparable within an allelic series). The binding signal [7] was 9.78 upbm affinity estimate (log intensity, higher = more binding, comparable within an allelic series) and the binding signal [8] was 9.52 upbm affinity estimate (log intensity, higher = more binding, comparable within an allelic series).

For AGGGGACC, the binding signal [1] was 8.1 upbm affinity estimate (log intensity, higher = more binding, comparable within an allelic series), the binding signal [9] was 9.61 upbm affinity estimate (log intensity, higher = more binding, comparable within an allelic series) and the binding signal [10] was 8.18 upbm affinity estimate (log intensity, higher = more binding, comparable within an allelic series). For the same sequence, the binding signal [11] was 8.19 upbm affinity estimate (log intensity, higher = more binding, comparable within an allelic series), the binding signal [5] was 8.22 upbm affinity estimate (log intensity, higher = more binding, comparable within an allelic series) and the binding signal [12] was 9.69 upbm affinity estimate (log intensity, higher = more binding, comparable within an allelic series). For the same sequence, the binding signal [13] was 9.54 upbm affinity estimate (log intensity, higher = more binding, comparable within an allelic series), the binding signal [14] was 9.53 upbm affinity estimate (log intensity, higher = more binding, comparable within an allelic series) and the binding signal [15] was 8.23 upbm affinity estimate (log intensity, higher = more binding, comparable within an allelic series).

For GCAGATTA, the binding signal [1] was 13 upbm affinity estimate (log intensity, higher = more binding, comparable within an allelic series), the binding signal [16] was 10.3 upbm affinity estimate (log intensity, higher = more binding, comparable within an allelic series) and the binding signal [17] was 10.4 upbm affinity estimate (log intensity, higher = more binding, comparable within an allelic series). The binding signal [5] was 13 upbm affinity estimate (log intensity, higher = more binding, comparable within an allelic series) and the binding signal [18] was 12.3 upbm affinity estimate (log intensity, higher = more binding, comparable within an allelic series).

AGATTAGC was tested, and the binding signal [1] was 13 upbm affinity estimate (log intensity, higher = more binding, comparable within an allelic series), the binding signal [16] was 10.5 upbm affinity estimate (log intensity, higher = more binding, comparable within an allelic series) and the binding signal [17] was 10.4 upbm affinity estimate (log intensity, higher = more binding, comparable within an allelic series). For the same sequence, the binding signal [5] was 13.1 upbm affinity estimate (log intensity, higher = more binding, comparable within an allelic series), the binding signal [18] was 12.5 upbm affinity estimate (log intensity, higher = more binding, comparable within an allelic series) and the binding signal [15] was 12.7 upbm affinity estimate (log intensity, higher = more binding, comparable within an allelic series).

For AGACTATC, the binding signal [1] was 9.61 upbm affinity estimate (log intensity, higher = more binding, comparable within an allelic series), the binding signal [19] was 10.2 upbm affinity estimate (log intensity, higher = more binding, comparable within an allelic series) and the binding signal [20] was 9.83 upbm affinity estimate (log intensity, higher = more binding, comparable within an allelic series). For the same sequence, the binding signal [21] was 10.2 upbm affinity estimate (log intensity, higher = more binding, comparable within an allelic series), the binding signal [22] was 9.59 upbm affinity estimate (log intensity, higher = more binding, comparable within an allelic series) and the binding signal [23] was 9.99 upbm affinity estimate (log intensity, higher = more binding, comparable within an allelic series). For the same sequence, the binding signal [24] was 10.2 upbm affinity estimate (log intensity, higher = more binding, comparable within an allelic series), the binding signal [25] was 10.2 upbm affinity estimate (log intensity, higher = more binding, comparable within an allelic series) and the binding signal [26] was 10.4 upbm affinity estimate (log intensity, higher = more binding, comparable within an allelic series). The binding signal [5] was 9.51 upbm affinity estimate (log intensity, higher = more binding, comparable within an allelic series), the binding signal [27] was 10.1 upbm affinity estimate (log intensity, higher = more binding, comparable within an allelic series) and the binding signal [28] was 10 upbm affinity estimate (log intensity, higher = more binding, comparable within an allelic series). For the same sequence, the binding signal [29] was 10.2 upbm affinity estimate (log intensity, higher = more binding, comparable within an allelic series), the binding signal [30] was 10.1 upbm affinity estimate (log intensity, higher = more binding, comparable within an allelic series) and the binding signal [15] was 9.45 upbm affinity estimate (log intensity, higher = more binding, comparable within an allelic series).

In the case of GGGGCCCC, the binding signal [1] is reported as 8.9 upbm affinity estimate (log intensity, higher = more binding, comparable within an allelic series), the binding signal [31] is reported as 8.67 upbm affinity estimate (log intensity, higher = more binding, comparable within an allelic series) and the binding signal [19] is reported as 9.09 upbm affinity estimate (log intensity, higher = more binding, comparable within an allelic series). For the same sequence, the binding signal [20] was 8.85 upbm affinity estimate (log intensity, higher = more binding, comparable within an allelic series), the binding signal [10] was 8.29 upbm affinity estimate (log intensity, higher = more binding, comparable within an allelic series) and the binding signal [21] was 9 upbm affinity estimate (log intensity, higher = more binding, comparable within an allelic series). For the same sequence, the binding signal [22] was 8.87 upbm affinity estimate (log intensity, higher = more binding, comparable within an allelic series), the binding signal [23] was 8.88 upbm affinity estimate (log intensity, higher = more binding, comparable within an allelic series) and the binding signal [24] was 8.91 upbm affinity estimate (log intensity, higher = more binding, comparable within an allelic series). The binding signal [32] was 8.93 upbm affinity estimate (log intensity, higher = more binding, comparable within an allelic series), the binding signal [11] was 8.44 upbm affinity estimate (log intensity, higher = more binding, comparable within an allelic series) and the binding signal [25] was 8.95 upbm affinity estimate (log intensity, higher = more binding, comparable within an allelic series). The binding signal [33] was 7.49 upbm affinity estimate (log intensity, higher = more binding, comparable within an allelic series), the binding signal [34] was 8.5 upbm affinity estimate (log intensity, higher = more binding, comparable within an allelic series) and the binding signal [26] was 9.06 upbm affinity estimate (log intensity, higher = more binding, comparable within an allelic series). The binding signal [5] was 8.69 upbm affinity estimate (log intensity, higher = more binding, comparable within an allelic series), the binding signal [27] was 9.03 upbm affinity estimate (log intensity, higher = more binding, comparable within an allelic series) and the binding signal [35] was 10.2 upbm affinity estimate (log intensity, higher = more binding, comparable within an allelic series). The binding signal [28] was 8.99 upbm affinity estimate (log intensity, higher = more binding, comparable within an allelic series), the binding signal [29] was 8.93 upbm affinity estimate (log intensity, higher = more binding, comparable within an allelic series) and the binding signal [30] was 8.97 upbm affinity estimate (log intensity, higher = more binding, comparable within an allelic series). The binding signal [36] was 8.63 upbm affinity estimate (log intensity, higher = more binding, comparable within an allelic series), the binding signal [37] was 10.5 upbm affinity estimate (log intensity, higher = more binding, comparable within an allelic series) and the binding signal [15] was 8.38 upbm affinity estimate (log intensity, higher = more binding, comparable within an allelic series). For the same sequence, the binding signal [38] was 7.38 upbm affinity estimate (log intensity, higher = more binding, comparable within an allelic series).
